The nature of experiment [1]: inhibitors of TNFa-induced NFkB p65 translocation, primary screen, imaging, HUVEC, MLSMR starter and 10KST1 sets (AID 438;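 active = inhibition above 20% together with a positive visual image hit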;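 also: compound added about 3h40 before a 20 min TNFalpha stimulation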;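 as to inhibition: signal is the nuclear over cytoplasmic p65 intensity ratio per well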). To be noted: HUVEC TNFa-induced p65 nuclear translocation; cell count: measured here: nuclei count (cytotoxicity indicator), at 2.08 µM; inhibition: at 2 µM, stronger effect = higher value, 0% TNFa-plus-vehicle, 100% no-TNFa wells.
Experiment [2] in a line: inhibitors of mutant huntingtin aggregation, primary screen, imaging, exon1htt(103Q)mCFP cells, high-content imaging (AID 483;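 active = visual image review flags a hit and inhibition of aggregation exceeds 20%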;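 also: compound exposure lasted 3 days before fixation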;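 as to nuclei count: percent of the per-plate median nuclei count of sample wells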). The following applies: exon1htt(103Q)mCFP cell line, aggregate imaging, at 2 µM; inhibition of aggregation: stronger effect = higher value; nuclei count: measured here: cell count, toxicity.
The nature of experiment [3]: inhibitors of E-selectin induction by TNFa, primary screen, imaging, HUVEC, immunofluorescence, MLSMR starter and 10KST1 sets (AID 487).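 As to inhibition: signal is fraction of cell area covered by stained E-selectin grains.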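 As to nuclei count: 100% = median nuclei count of all wells on the same plate.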 To be noted: HUVEC TNFalpha-induced E-selectin immunofluorescence imaging, at 2 µM; inhibition: stronger effect = higher value; nuclei count: measured here: cell number, toxicity.
The target of experiment [4] is Voltage-gated potassium channel subunit beta-2 (Rattus norvegicus) (UniProt P62483). Briefly: KvBeta enzyme negative modulators, primary screen, biochemical, NADPH fluorescence (AID 622;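 active = fluorescence slope higher than the sample average by over 3 SD, cut at about -0.22 in these data, passing the limit was not always enough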;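 also: slope of raw intensity against log time taken from 70 to 1610 s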). The following applies: recombinant KvBeta, 4-cyanobenzaldehyde reduction, at 10 µM, stronger effect = higher value.
Chain of Voltage-gated potassium channel subunit beta-2 (Rattus norvegicus) (P62483 whole entry, looked up): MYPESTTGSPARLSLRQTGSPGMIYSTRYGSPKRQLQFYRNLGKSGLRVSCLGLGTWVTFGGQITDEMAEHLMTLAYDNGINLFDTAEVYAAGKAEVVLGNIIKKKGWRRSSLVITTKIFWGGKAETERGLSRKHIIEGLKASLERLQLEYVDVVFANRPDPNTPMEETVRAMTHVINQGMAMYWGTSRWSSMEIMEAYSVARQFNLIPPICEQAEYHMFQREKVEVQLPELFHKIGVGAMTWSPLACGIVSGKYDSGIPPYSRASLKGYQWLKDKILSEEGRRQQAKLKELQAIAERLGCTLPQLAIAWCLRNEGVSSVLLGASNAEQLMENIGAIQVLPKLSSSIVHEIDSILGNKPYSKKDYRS
Experiment [5] shares this target. As to the kind of experiment: KvBeta positive modulators, primary screen, biochemical, NADPH fluorescence (AID 623;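 active = NADPH fluorescence slope more negative than the mean of all samples by about 3 SD, 99.7% confidence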;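 also: fluorescence intensity change per second fitted from 20 to 320 s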). To be noted: Recombinant KvBeta, NADPH fluorescence decrease slope, 10 min; at 10 µM; stronger effect = lower value.
The target of experiment [6] is Alpha-2C adrenergic receptor (Homo sapiens) (UniProt P18825). Briefly: modulators of alpha2C/GIRK thallium flux, primary screen, cell-based, HEK293 alpha2C/GIRK1/2 (AID 624;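 active = fluorescence slope after compound addition differing from the mean of all screened samples at 99.7% confidence, in either direction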;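 also: slope of fluorescence ratio to pre-addition baseline per second over 15 to 24 s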). The following applies: thallium flux BTC fluorescence, at 10 µM, actives lie on both sides.
Chain of Alpha-2C adrenergic receptor (Homo sapiens) (P18825 whole entry, looked up): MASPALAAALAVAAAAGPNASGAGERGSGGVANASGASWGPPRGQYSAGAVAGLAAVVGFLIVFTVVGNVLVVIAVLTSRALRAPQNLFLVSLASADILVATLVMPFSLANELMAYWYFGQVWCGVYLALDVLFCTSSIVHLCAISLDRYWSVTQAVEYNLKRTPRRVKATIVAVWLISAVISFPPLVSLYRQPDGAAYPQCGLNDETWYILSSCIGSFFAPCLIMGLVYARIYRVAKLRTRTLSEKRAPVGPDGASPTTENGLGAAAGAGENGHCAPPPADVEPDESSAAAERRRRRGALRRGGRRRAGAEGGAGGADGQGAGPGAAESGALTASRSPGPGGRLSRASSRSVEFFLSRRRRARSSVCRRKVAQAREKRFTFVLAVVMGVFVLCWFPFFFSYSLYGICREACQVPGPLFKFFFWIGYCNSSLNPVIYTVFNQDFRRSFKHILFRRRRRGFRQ
The nature of experiment [7]: inhibitors of Sendai virus-induced IRF3 signaling, primary screen, TLR/RLR signaling modifier project, cell-based, Sendai virus stimulus, luciferase, 10K MLSCN set (AID 602276;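 active = inhibition at or above 50% at 10 µM; inactive = inhibition below 50%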;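 also: firefly luciferase from ISG56 promoter only with Renilla not read in this screen; 0% = Sendai virus plus DMSO and 100% = medium plus DMSO without virus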). The following applies: HEK293 RL24 IRF3 luciferase reporter, at 10 µM, stronger effect = higher value.
Experiment [8] is described as follows: inhibitors of poly I:C-induced TLR3 signaling, primary screen, cell-based, poly I:C stimulus, luciferase, 10K MLSCN set (AID 602277;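 active = inhibition of the reporter signal at or above 50%; inactive = inhibition below 50%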). To be noted: HEK293-TLR3 RL24 IRF3 luciferase reporter, at 10 µM, stronger effect = higher value. (In general: A reporter such as luciferase makes a cellular process visible.)

Calls of active or inactive are those of the source.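 The calls were made as follows, unless noted: active = visually confirmed hit in the image check and inhibition above 20%; inconclusive = visually confirmed hit but inhibition not above 20%; inactive = no visual hit in the image check.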

As a reminder, the inhibition is the relative decrease from the control value, in per cent. `COc1ccc(OC)c(C2C(C(=O)Nc3ccc(F)cc3)=C(C)Nc3nc(CCCO)nn32)c1` (stereo not drawn): the cell count in experiment [1] is 666. In addition, the inhibition in experiment [1] was 7.1% (inactive); in experiment [3], -44% (inactive); in experiment [7], 0.814% (inactive); in experiment [8], 11.9% (inactive). Further, the inhibition of aggregation in experiment [2] is -11.2% (inactive). The nuclei count came to 117% in experiment [2] and 109% in experiment [3]. Moreover, in experiment [4], the fluorescence slope was -0.427 (inactive). For the same molecule, the NADPH fluorescence slope in experiment [5] is 8.4e-06 (inactive). In addition, the slope in experiment [6] is 0.00613 (inactive).
For the molecule `COc1ccccc1N1C(=O)c2ccccc2NC1c1ccncc1` (stereo not drawn), in experiment [1], the cell count came out at 427. Moreover, the inhibition was 5.6% (inactive) in experiment [1], -456% (inactive) in experiment [3], -1.3% (inactive) in experiment [7] and 5.74% (inactive) in experiment [8]. For the same molecule, in experiment [2], the inhibition of aggregation is -20.4% (inactive). The nuclei count in experiment [2] was determined as 103%; in experiment [3] it was 163%. The fluorescence slope in experiment [4] is -0.437 (inactive). Moreover, the NADPH fluorescence slope in experiment [5] is -0.000349 (inactive). In experiment [6], the slope is 0.00578 (inactive).
With `C=CCSC1=C(C#N)C(c2ccccc2)CC(=O)N1` (stereo not drawn), the cell count in experiment [1] came to 486. Further, the inhibition in experiment [1] is -1.6% (inactive); in experiment [3], -112% (inactive); in experiment [7], 6.68% (inactive); in experiment [8] it was 8.17% (inactive). Besides, in experiment [2], the inhibition of aggregation was 1.6% (inactive). Also, the nuclei count came out at 101% in experiment [2] and 104% in experiment [3]. Besides, in experiment [4], the fluorescence slope was -0.527 (inactive). In experiment [5], the NADPH fluorescence slope was 8.1e-07 (inactive). The slope in experiment [6] is 0.00534 (inactive).
In the case of `C=CCc1c(C)nc(SC)nc1Nc1ccc(C(=O)O)cc1`, the cell count in experiment [1] amounted to 497. Besides, the inhibition in experiment [1] is 7.2% (inactive); in experiment [3] it was -41.5% (inactive); in experiment [7] it was 4.8% (inactive); in experiment [8], 21.7% (inactive). For the same molecule, the inhibition of aggregation in experiment [2] is 7.3% (inactive). The nuclei count is 106% in experiment [2] and 118% in experiment [3]. Also, the fluorescence slope in experiment [4] was -0.488 (inactive). For the same molecule, the NADPH fluorescence slope in experiment [5] was -3.9e-05 (inactive). Also, in experiment [6], the slope was 0.00683 (inactive).
As to `CCc1nnc(NC(=O)NCN2C(=O)C3C4C=CC(C4)C3C2=O)s1` (stereo not drawn), the cell count in experiment [1] stood at 303. For the same molecule, the inhibition in experiment [1] was 4.3% (inactive); in experiment [3] it was -28.4% (inactive); in experiment [7] it was 7.26% (inactive); in experiment [8], 12.4% (inactive). Further, the inhibition of aggregation in experiment [2] is 3.2% (inactive). The nuclei count was 92.9% in experiment [2] and 96.4% in experiment [3]. In addition, the fluorescence slope in experiment [4] was -0.458 (inactive). Besides, the NADPH fluorescence slope in experiment [5] is -0.000309 (inactive). In experiment [6], the slope is 0.00673 (inactive).
Consider `CCOC(=O)C1=C(c2ccccc2)N2CCN=C2S1`, for which the cell count in experiment [1] is 507. Also, the inhibition in experiment [1] is -12.1% (inactive); in experiment [3], -12.3% (inactive); in experiment [7], 1.18% (inactive); in experiment [8], 6.97% (inactive). Moreover, the inhibition of aggregation in experiment [2] is 18.9% (inactive). Further, the nuclei count in experiment [2] worked out at 59%; in experiment [3], 94.2%. Further, in experiment [4], the fluorescence slope is -0.521 (inactive). The NADPH fluorescence slope in experiment [5] is -1.6e-06 (inactive). The slope in experiment [6] is 0.00413 (inactive).
Take `O=C1c2cccnc2C(=O)N1c1cccc(-c2nc3ccccc3o2)c1`: the cell count in experiment [1] was found to be 339. The inhibition in experiment [1] was 9.1% (inactive); in experiment [3], -87.2% (inactive); in experiment [7], 13.3% (inactive); in experiment [8], 13.5% (inactive). Moreover, the inhibition of aggregation in experiment [2] was 28.9% (inactive). The nuclei count was found to be 84% in experiment [2] and 117% in experiment [3]. Moreover, the fluorescence slope in experiment [4] was -0.417 (inactive). Also, in experiment [5], the NADPH fluorescence slope was -4e-05 (inactive). For the same molecule, the slope in experiment [6] was 0.00507 (inactive).
`Cc1noc(C(=O)Nc2ccc3c(c2)OCO3)c1Cl`: in experiment [1], the cell count is 763. Besides, the inhibition is 0% (inactive) in experiment [1], -40.9% (inactive) in experiment [3], -21.3% (inactive) in experiment [7] and -27.6% (inactive) in experiment [8]. The inhibition of aggregation in experiment [2] is -14.1% (inactive). In addition, the values for the nuclei count in experiment [2] and in experiment [3] were 129% and 108%, respectively. The fluorescence slope in experiment [4] was -0.419 (inactive). Further, the NADPH fluorescence slope in experiment [5] is -6.4e-05 (inactive). For the same molecule, in experiment [6], the slope was 0.00438 (inactive).

Values taken from PubChem BioAssay.
